Only some compounds are listed: those with a hit (about 0.92% of all), similar ones and a draw of the others.
RXFP1 antagonist = qHTS Assay for Antagonists of the Relaxin Receptor RXFP1 | Relaxin receptor 1 (Homo sapiens), Q9HBX9 | HEK293-RXFP1, relaxin-stimulated cAMP HTRF, 30 min; hits give low values | activity change, negative = inhibition, % at 57.5 µM | 350,000 compounds, 0.59% hits;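 active = activity change of -60% or lower, but not beyond a set lower limit; inconclusive = change between -60% and -40%, or beyond the set limit; inactive = change above -40%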; also: % is scaled to controls: 0 for no effect and ±100 for the full control effect
PKM2 act = qHTS Assay for Activators of Human Muscle isoform 2 Pyruvate Kinase; Pyruvate kinase PKM (Homo sapiens), P14618; purified PKM2, Kinase-Glo ATP luminescence, activation; response scale: 0% is enzyme alone, no compound; Potency, µM (highest dose often 57.5 µM), for the others: at the highest dose activation, most hits filed as activators; 260,000 compounds, 0.34% hits; AID 1631, 2009; also: potency is read from the fitted curve at half-maximal effect; % is scaled to controls: 0 for no effect and ±100 for the full control effect; nearly all actives have a fitted effect of over 55% in size
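Kinase-Glo luminescence reports ATP generated from ADP (0.1 mM) and PEP (0.5 mM) by purified hPK-M2 after 1 h at room temperature, pH 7.2 imidazole buffer; intermediate enzyme activity allows detecting inhibitors and activators.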
RXFP1 ag = qHTS Assay for Agonists of the Relaxin Receptor RXFP1; 370,000 compounds, 0.3% hits; AID 2676, 2010; HEK293T-RXFP1 cAMP TR-FRET, 30 min; response scale: percent of porcine relaxin response, buffer zero; Potency, µM (titrated, usually from 57.5 µM), for the others: top-dose activation, usual class: activators; also: potency is read from the fitted curve at half-maximal effect; % is scaled to controls: 0 for no effect and ±100 for the full control effect; nearly all actives have a fitted effect of over 60% in size
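HEK293T cells stably expressing RXFP1 were pretreated with the PDE4 inhibitor Ro 20174, exposed to compounds for 30 min at 37C, lysed, and cAMP was read by TR-FRET. Data normalized to buffer (basal) and 29 nM porcine relaxin (100%).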
Luc counter = Counterscreen for Luciferase (Kinase-Glo TM) Inhibition; Luciferin 4-monooxygenase (Photuris pensylvanica), Q27757; Kinase-Glo luciferase, ATP luminescence, 8 min; Potency, µM (series often up to 38.3 µM), for inactives: at the highest dose activity change, negative = inhibition, hits mostly inhibitors; 200,000 compounds, 0.28% hits; AID 1379, 2008; also: potency is read from the fitted curve at half-maximal effect; % is scaled to controls: 0 for no effect and ±100 for the full control effect; nearly all actives have a fitted effect of over 60% in size
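Compounds were added to a substrate mix at pH 7.2 (50 mM imidazole, 10 uM ATP, within the enzyme's linear range), followed by Kinase-Glo detection reagent; luminescence was measured after 8 minutes at ambient temperature.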
GALK inhibitor = qHTS Assay for Inhibitors of Human Galactokinase (GALK). P51570. Purified GALK, Kinase-Glo residual ATP luminescence. Potency, µM (titrated, usually from 57.5 µM), without a hit: at the highest dose activity change, negative = inhibition, most hits filed as inhibitors. 270,000 compounds, 0.007% hits. AID 1868, 2009; also: potency is read from the fitted curve at half-maximal effect; % is scaled to controls: 0 for no effect and ±100 for the full control effect
Target sequence (P51570 whole entry, looked up): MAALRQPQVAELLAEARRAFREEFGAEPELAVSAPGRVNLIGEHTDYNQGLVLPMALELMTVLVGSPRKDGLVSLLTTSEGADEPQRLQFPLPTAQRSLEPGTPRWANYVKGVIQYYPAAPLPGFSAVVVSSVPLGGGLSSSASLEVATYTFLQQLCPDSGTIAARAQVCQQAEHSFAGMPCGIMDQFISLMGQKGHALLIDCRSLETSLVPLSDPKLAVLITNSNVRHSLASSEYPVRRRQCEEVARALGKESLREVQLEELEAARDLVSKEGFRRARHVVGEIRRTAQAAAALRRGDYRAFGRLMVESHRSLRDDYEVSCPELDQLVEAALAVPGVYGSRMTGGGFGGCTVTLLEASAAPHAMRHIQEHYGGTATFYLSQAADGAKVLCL
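Kinase-Glo Plus luminescence measured ATP left after a 1 h room-temperature reaction. The reaction used 5 nM GALK, 100 uM galactose and 35 uM ATP at pH 8.0 (20 mM HEPES, 5 mM MgCl2, 60 mM NaCl, 1 mM DTT, 0.01% BSA).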
miR-21 act = qHTS Assay for Modulators of miRNAs and/orActivators of miR-21; HeLa miR-21 FLuc reporter, luciferase, 48 h; Potency, µM (series often up to 38.3 µM), without a hit: at the highest dose activity change, positive = activation, hits mostly activators; 340,000 tested, under 10 active;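 also: % of control where 0% means no effect; miR-21 action dims this reporter so a rising signal means less miR-21 action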
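HeLa miR-21-FLuc reporter line, endogenous miR-21; 2000 cells/well in DMEM/10% FBS; compound titration up to ~40uM final, 48 h, 37 degree Celsius; luciferase detection reagent, 15 min lysis, CCD luminescence.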
The depositor's hits bear a star; ? = inconclusive; . = no result shown; ! = a repeat was not active; [ ] = dose if it differs, or a comment. Unless noted, calls follow the shape of the dose curve; as a rule, active = well fitted curve in the direction sought with a large enough effect; inconclusive = small, poorly fitted or top-dose-only effect, or another doubt; inactive = no such curve, though single readings can be large; an effect the other way counts as inactive or inconclusive.

SMILES	RXFP1 antagonist	PKM2 act	RXFP1 ag	Luc counter	GALK inhibitor	miR-21 act
O=C(c1ccc2c(=O)n(Cc3ccco3)c(=S)[nH]c2c1)N1CCN(c2ccccc2)CC1	-0.8	12.6µM*	-1.3%	-2.7%	-3.2%	0.3%
CC(=C/c1ccco1)/C=N/N1CCN(c2ccccc2)CC1	-6.0	-45.2%	-0.4%	10µM*	8.1%	-53.4%
Cc1ccc(CNC(=O)CCS(=O)(=O)c2cc(Br)cc3c2N(C(=O)C2CC2)CC3)o1	-0.9	7.94µM*	0.8%	3.7%	1.7%	-5.7%
O=C(C1CCCCC1)N(Cc1cccnc1)c1nc2c(F)cccc2s1	-71.6*	.	0.8%	.	.	-2.1%
COc1cc([N+](=O)[O-])ccc1NC(=O)CSc1nccn1C	7.1	12.6µM*	-2.5%	-0.9%	2.3%	-2.7%
O=C(c1cccn1-c1nnc(N2CCCC2)s1)N1CCN(c2ccccc2)CC1	1.5	.	4.5%	.	.	-2.9%
O=C(CSc1ncc(-c2ccc(Cl)cc2)[nH]1)Nc1ccccc1F	-4.5	.	1.1%	.	.	0.1%
COc1cc(C(=O)Nc2ccc3oc(-c4ccccc4)nc3c2)cc(OC)c1OC	-60.2*	.	2.1%	.	.	?
Cc1cccc(OC(C)C(=O)N2CCC(c3nc4ccccc4o3)CC2)c1C (stereo not drawn)	-63.1*	.	-0.5%	.	.	-0.2%
O=C(Nc1nc2ccc(F)cc2s1)c1nc(S(=O)(=O)Cc2ccccc2)ncc1Cl	.	.	0.1%	.	.	?
Cc1ccc(-c2cc(C(=O)NCc3cnn(C)c3C)c3cc(Br)ccc3n2)cc1	7.5	2.7%	28.2µM*!	-5.4%	-0.7%	-23.9%
CC(/C=N/N1CCN(c2ccccc2)CC1)=C\c1ccccc1	-8.1	-1.6%	1.8%	-16.6%	2.7%	-6.4%
O=C(O)C[C@H](Cc1ccccc1)C(=O)O	.	.	.	-0.3%[7.66 µM]	.	.
COc1ccc(CNc2nc(-c3ccccc3OC)nc3ccccc23)c(OC)c1	.	.	.	0.3%	.	.
CC(=O)N1CCN(C(=O)c2ccco2)CC1	-2.7	.	0.3%	.	1.1%	0.3%
O=C1C(=C(c2ccccc2)N2CCOCC2)Cc2ccccc21	-36.6	.	.	.	.	.
Cc1ccccc1OCCCCn1c(CCNC(=O)C(C)(C)C)nc2ccccc21	-62.8*	.	-1.0%	.	.	14.1%
O=C(c1ccco1)n1c(=S)nc2ccccn21	-8.8	-17.1%	3.3%	12.6µM*	6.8%	-30.3%
O=C(NCc1ccccc1)c1nc(S(=O)(=O)Cc2ccc(F)cc2)ncc1Cl	-116.1*	.	-0.2%	.	.	?
CCOc1ccc(-n2cc(-c3ccc(OC)c(OC)c3)[nH]c2=S)cc1	-76.2*	1.6%	3.6%	2.0%	0.7%	-0.4%
CCN1CCCC1CNC(=O)c1ccc2c(c1)N(Cc1ccccc1F)C(=O)c1ccccc1S2(=O)=O (stereo not drawn)	-100.2*	.	-1.2%	.	4.9%	1.9%
N#CCCn1c(SCC(=O)NCC2CCCO2)nc2ccccc21 (stereo not drawn)	4.1	20µM*	1.9%	0.5%	0.0%	0.3%
Cc1cc(C)c(C)c(S(=O)(=O)NCCC(=O)O)c1C	.	.	.	0.0%	.	.
OCc1ccccc1SSc1ccccc1CO	-64.6*	.	.	.	.	.
CCCC(O)(c1ccc(CC)cc1)C(CN1CCOCC1)c1ccccc1 (stereo not drawn)	-62.4*	.	-2.8%	.	2.6%	21.5%
SMILES	RXFP1 antagonist	PKM2 act	RXFP1 ag	Luc counter	GALK inhibitor	miR-21 act
CCc1cc(-c2n[nH]c(=S)n2-c2cccc(C)c2)cs1	-3.2	4.6%	-0.6%	-6.0%	-1.7%	-20.6%
O=C(N=Nc1c(O)[nH]c2ccc([N+](=O)[O-])cc12)c1ccccc1[N+](=O)[O-]	-1.4	3.4%	-0.7%	.	1.4%	-20.9%
Cc1cccc(-n2c(-c3csc(C)c3)n[nH]c2=S)c1	-66.4*	-9.0%	4.1%	-2.8%	-0.9%	1.5%
O=C(Nc1ccc(F)cc1)c1nc(S(=O)(=O)Cc2ccccc2)ncc1Cl	-104.8*	.	-2.4%	.	4.3%	?
O=C(CC1SC(=O)N(c2ccccc2)C1=O)Nc1ccc(Br)cc1 (stereo not drawn)	?	1.0%	-1.2%	.	1.1%	-28.6%
CC(Oc1ccccc1)C(=O)N=Nc1c(O)[nH]c2ccc([N+](=O)[O-])cc12 (stereo not drawn)	-83.8*	4.5%	1.1%	1.2%	-4.0%	0.7%
CC(NC(=O)/C(C#N)=C/c1ccc(Cl)c([N+](=O)[O-])c1)c1ccccc1 (stereo not drawn)	-104.4*	?	-1.3%	-0.7%	-3.0%	?
O=C(Nc1noc2ccccc12)c1ccc(F)cc1	-14.3	.	-2.2%	.	.	-37.4%
O=CN1CCc2c([nH]c3ccccc23)C1c1cccc2cccnc12 (stereo not drawn)	.	.	.	-0.6%	.	.
CCN(C(=O)COC(=O)c1ccccc1NCCO)c1cccc2ccccc12	-2.5	.	-0.1%	.	.	.
CCCCCCCc1cc2c(cn1)C(=O)C(C)(OC(C)=O)C(O)=C2Cl (stereo not drawn)	.	.	.	-3.2%	.	.
CC(=O)N1CCOc2ccc(S(=O)(=O)NCCc3ccc(Cl)cc3)cc21	-67.6*	-2.7%[0.46 µM]	0.4%	.	4.4%	3.2%
CCCCN(CCCC)C(=S)N/N=C/c1c(C)[nH]n(-c2ccccc2)c1=O	25.6	-10.1%	-2.6%	1.1%	-0.5%	10.4%
O=C(CCc1ccccc1)N(Cc1cccnc1)c1nc2c(F)cc(F)cc2s1	-86.0*	.	0.4%	.	.	-4.3%
Cc1ccc(CNC(=O)C2c3ccccc3C(=O)N3CCc4ccccc4C23)o1 (stereo not drawn)	14.1	10µM*	2.9%	-6.2%	2.4%	3.2%
CC(C)COC(=O)CNc1n[nH]c(=S)[nH]c1=O	?	-14.2%	26.7%	-3.0%	-0.5%	-1.7%
COc1cc(/C=N/NC(=O)c2ccncc2)ccc1OCC(=O)Nc1ccccc1	-73.5*	-0.4%	-2.2%	.	7.0%	-48.9%
O=C(Nc1ccc2nc(SCC(=O)N3CCOCC3)sc2c1)c1ccc(Br)cc1	-19.1	.	11.5%	.	.	5.8%
